# In the supplement of paper PMC12067093, “Discovery and optimisation of a covalent ligand for TRIM25 and its application to targeted protein ubiquitination” (Chemical Science, 2025):
# Of roughly 21,000 targets only a part is listed; those with the largest changes were picked by preference.
# Compound: Cc1cc(ccc1-c1ccccc1)C(=O)N1CCCN(CC1)C(=O)CCl [compound 10]
# Assay: probe-labelled cysteine peptide fold change vs DMSO (competition) (log2 fold change); higher = less target engagement (more negative = stronger competition)
# Settings: THP-1, incubation time: 4 h
# 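Also: competitive profiling in live THP-1 cells: cysteine peptides tagged with an iodoacetamide desthiobiotin (IA-DTB) probe, intensity after compound treatment relative to DMSO-treated cells.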
# Sequence of UniProt Q6YHU6 (Q6YHU6 whole entry, looked up): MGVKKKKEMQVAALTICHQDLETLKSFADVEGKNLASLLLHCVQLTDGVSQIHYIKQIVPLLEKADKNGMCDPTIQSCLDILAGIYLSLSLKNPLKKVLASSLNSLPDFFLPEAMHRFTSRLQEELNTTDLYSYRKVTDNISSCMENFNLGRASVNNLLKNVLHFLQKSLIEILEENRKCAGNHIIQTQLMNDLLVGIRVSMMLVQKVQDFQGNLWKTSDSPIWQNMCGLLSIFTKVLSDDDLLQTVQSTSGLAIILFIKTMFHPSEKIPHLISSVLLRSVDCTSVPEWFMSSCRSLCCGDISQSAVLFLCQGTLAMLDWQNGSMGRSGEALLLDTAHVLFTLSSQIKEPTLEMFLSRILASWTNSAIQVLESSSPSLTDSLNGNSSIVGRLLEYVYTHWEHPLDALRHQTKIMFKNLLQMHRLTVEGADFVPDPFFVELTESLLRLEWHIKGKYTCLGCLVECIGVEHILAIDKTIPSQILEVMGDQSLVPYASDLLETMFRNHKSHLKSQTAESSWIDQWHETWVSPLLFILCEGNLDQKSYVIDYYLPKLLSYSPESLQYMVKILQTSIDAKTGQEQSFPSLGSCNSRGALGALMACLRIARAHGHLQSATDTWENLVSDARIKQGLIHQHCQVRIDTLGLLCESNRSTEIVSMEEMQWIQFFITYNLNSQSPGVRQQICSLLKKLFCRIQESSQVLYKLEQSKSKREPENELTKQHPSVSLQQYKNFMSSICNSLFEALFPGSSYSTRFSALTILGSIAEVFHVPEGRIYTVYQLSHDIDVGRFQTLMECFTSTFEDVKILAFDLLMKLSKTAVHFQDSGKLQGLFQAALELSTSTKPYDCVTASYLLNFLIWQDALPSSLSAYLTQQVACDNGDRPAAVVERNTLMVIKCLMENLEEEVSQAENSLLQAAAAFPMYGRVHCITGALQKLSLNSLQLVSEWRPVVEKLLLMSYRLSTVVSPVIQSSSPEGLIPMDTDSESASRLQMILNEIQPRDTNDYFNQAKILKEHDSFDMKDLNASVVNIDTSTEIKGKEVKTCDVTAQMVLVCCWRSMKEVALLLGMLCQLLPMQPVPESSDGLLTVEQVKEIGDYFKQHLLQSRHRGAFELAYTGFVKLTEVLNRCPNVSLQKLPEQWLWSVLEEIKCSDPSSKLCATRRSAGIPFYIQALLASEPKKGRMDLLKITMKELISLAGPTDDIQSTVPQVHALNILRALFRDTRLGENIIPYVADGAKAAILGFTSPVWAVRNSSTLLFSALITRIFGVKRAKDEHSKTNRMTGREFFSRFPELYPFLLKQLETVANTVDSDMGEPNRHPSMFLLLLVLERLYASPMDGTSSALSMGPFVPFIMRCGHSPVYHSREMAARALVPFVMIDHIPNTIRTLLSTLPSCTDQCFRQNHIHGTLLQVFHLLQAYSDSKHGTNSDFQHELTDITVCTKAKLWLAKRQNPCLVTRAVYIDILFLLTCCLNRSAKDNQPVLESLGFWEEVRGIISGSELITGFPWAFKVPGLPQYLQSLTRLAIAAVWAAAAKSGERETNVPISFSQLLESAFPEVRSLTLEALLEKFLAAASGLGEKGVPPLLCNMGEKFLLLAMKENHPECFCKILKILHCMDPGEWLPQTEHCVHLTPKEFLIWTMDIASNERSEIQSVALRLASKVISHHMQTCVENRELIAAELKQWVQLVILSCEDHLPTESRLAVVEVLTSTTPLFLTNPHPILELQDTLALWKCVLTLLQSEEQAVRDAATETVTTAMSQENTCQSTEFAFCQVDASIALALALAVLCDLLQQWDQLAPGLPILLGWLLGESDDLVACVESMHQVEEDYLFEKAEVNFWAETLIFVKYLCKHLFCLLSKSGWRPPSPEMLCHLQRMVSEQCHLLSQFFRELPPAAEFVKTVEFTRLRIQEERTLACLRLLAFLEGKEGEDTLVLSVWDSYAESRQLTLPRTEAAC
# Sequence of UniProt O00186 (O00186 whole entry, looked up): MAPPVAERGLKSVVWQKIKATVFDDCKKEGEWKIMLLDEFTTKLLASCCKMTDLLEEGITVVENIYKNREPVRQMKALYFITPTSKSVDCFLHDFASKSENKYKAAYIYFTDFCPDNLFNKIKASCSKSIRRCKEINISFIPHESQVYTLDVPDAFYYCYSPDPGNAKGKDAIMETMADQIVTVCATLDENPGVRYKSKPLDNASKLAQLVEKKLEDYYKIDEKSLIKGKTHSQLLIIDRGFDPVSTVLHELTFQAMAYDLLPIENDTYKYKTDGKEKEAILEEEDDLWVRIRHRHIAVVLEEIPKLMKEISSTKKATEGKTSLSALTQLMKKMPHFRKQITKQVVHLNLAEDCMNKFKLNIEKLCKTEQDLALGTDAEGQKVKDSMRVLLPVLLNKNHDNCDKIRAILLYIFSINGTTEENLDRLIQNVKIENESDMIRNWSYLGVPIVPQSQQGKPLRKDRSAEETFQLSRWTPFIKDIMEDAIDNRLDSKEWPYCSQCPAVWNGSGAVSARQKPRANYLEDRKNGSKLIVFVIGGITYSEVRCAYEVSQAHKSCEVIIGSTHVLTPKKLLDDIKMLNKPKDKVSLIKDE
# Sequence of UniProt Q15813 (Q15813 whole entry, looked up): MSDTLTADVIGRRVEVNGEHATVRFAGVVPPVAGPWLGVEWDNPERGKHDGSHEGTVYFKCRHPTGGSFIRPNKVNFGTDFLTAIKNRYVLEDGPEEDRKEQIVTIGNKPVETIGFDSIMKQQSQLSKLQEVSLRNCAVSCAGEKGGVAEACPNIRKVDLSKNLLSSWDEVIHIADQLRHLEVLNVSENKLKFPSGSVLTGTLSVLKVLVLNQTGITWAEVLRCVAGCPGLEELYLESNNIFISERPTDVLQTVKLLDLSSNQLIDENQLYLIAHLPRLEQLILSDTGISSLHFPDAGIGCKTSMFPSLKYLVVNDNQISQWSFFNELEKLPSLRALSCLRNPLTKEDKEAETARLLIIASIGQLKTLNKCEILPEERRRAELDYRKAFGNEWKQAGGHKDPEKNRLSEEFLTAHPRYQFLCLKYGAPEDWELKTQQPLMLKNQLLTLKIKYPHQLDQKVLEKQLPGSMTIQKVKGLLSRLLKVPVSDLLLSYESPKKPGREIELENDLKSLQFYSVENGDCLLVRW
# Sequence of UniProt Q5T5C0 (Q5T5C0 whole entry, looked up): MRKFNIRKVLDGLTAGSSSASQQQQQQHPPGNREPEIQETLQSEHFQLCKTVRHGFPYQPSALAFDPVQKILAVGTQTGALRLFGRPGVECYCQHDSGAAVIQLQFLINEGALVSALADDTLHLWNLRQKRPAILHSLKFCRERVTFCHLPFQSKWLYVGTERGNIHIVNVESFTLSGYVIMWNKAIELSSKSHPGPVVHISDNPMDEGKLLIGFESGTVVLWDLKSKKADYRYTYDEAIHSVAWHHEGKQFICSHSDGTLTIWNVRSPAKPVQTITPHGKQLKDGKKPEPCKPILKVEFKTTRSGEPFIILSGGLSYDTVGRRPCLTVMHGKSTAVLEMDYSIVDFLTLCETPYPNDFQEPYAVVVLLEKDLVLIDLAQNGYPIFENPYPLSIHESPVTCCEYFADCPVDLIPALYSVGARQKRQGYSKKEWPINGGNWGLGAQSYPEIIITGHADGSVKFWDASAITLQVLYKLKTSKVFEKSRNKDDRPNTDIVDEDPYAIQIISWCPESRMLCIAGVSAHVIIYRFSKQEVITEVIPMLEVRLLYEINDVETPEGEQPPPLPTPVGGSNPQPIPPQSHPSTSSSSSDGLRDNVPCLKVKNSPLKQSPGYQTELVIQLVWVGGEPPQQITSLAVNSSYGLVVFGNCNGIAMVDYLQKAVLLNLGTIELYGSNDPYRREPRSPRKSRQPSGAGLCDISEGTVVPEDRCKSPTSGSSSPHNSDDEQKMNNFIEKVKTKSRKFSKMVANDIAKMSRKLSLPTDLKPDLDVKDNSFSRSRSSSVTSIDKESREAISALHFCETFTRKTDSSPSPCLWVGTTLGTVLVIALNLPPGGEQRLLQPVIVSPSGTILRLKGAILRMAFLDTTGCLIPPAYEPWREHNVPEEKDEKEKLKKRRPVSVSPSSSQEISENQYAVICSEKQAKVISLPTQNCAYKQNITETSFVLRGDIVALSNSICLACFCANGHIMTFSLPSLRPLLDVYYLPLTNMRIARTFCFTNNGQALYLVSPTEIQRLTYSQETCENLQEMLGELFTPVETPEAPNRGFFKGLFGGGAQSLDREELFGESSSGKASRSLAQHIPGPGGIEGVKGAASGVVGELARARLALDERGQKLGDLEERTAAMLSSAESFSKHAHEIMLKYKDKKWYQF
# Sequence of UniProt P26639 (P26639 whole entry, looked up): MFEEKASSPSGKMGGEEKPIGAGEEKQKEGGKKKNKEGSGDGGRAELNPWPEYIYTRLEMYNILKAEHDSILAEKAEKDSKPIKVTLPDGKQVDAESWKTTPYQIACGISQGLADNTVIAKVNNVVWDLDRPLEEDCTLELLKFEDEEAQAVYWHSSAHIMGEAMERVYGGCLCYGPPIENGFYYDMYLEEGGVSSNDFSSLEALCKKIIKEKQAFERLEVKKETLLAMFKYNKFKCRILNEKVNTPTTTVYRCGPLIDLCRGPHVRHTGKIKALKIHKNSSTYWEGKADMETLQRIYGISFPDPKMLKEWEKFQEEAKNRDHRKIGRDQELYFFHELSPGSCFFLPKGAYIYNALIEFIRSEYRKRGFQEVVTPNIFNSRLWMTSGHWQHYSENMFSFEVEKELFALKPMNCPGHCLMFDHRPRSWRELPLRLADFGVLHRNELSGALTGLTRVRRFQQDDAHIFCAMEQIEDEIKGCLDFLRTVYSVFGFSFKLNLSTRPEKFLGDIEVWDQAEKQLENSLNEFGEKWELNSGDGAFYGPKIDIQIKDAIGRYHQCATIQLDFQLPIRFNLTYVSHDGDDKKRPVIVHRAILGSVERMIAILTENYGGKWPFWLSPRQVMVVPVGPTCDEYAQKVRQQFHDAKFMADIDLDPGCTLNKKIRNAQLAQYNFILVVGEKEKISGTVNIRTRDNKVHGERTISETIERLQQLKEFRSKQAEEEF
# Sequence of UniProt P49458 (P49458 whole entry, looked up): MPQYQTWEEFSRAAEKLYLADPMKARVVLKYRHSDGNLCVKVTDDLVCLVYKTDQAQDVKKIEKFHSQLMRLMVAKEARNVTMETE
Target,probe-labelled cysteine peptide fold change (10 µM),probe-labelled cysteine peptide fold change (50 µM)
TBC1D13_Q9NVG8_387_LLQDYPITDVCQILQK (UniProt Q9NVG8),-0.0681,-0.374
TOE1_Q96GM8_371_KQVCGDSIKPEETEQEVAADETR (UniProt Q96GM8),-0.0655,-0.661
THADA_Q6YHU6_1605_ENHPECFCK (UniProt Q6YHU6),-0.00737,0.033
SPAG9_O60271_1210_VTPGTFIPYCSMAHAQLCFHGHR (UniProt O60271),0.231,1.04
TK1_P04183_206_ENCPVPGKPGEAVAAR (UniProt P04183),-0.0233,-0.211
SORD_Q00796_179_VLVCGAGPIGMVTLLVAK (UniProt Q00796),-0.0988,-1.77
TBCD_Q9BTW9_1055_TLDHVLTHGCFDIFTTEEDHPFAVK (UniProt Q9BTW9),-0.188,-0.0289
SUZ12_Q15022_494_IDVSINECYDGSYAGNPQDIHR (UniProt Q15022),0.105,0.302
THUMPD1_Q9NXG2_31_CDAGGPR (UniProt Q9NXG2),0.347,1.08
STK11_Q15831_418_ACSASSK (UniProt Q15831),-0.73,-1.42
STXBP5_Q5T5C0_697_SRQPSGAGLCDISEGTVVPEDR (UniProt Q5T5C0),-0.389,-0.218
SRPK2_P78362_320_IIEENITSAAPSNDQDGEYCPEVK (UniProt P78362),-0.0943,0.0113
SP9_P0CG40_308_ATCDCPNCQEAER<|>SP8_Q8IXZ3_332_ATCDCPNCQEAER (UniProt Q8IXZ3+P0CG40),0.0559,0.393
TLN1_Q9Y490_1363_ECDNALRELETVR (UniProt Q9Y490),-0.431,-1
SPAG5_Q96R06_907_TEQETLLLSTACPPTQEHPLPNDR (UniProt Q96R06),-0.115,0.0555
TBL2_Q9Y4P3_240_GQVLSTINTNQMNNTHAAVSPCGR (UniProt Q9Y4P3),-0.0462,0.0804
TARS_P26639_261_CGPLIDLCR (UniProt P26639),0.0971,0.248
TOE1_Q96GM8_80_SLLNQCIEER (UniProt Q96GM8),-0.52,-2.28
SORL1_Q92673_752_LEGELVPCPLAEENEFILYAVR (UniProt Q92673),0.124,0.148

Target,probe-labelled cysteine peptide fold change (10 µM),probe-labelled cysteine peptide fold change (50 µM)
TONSL_Q96HA7_231_ECAHTMR (UniProt Q96HA7),-0.316,-1.42
TET3_O43151_1381_GKPWSPCK (UniProt O43151),-0.379,-1.3
STAT6_P42226_228_CESLVDIYSQLQQEVGAAGGELEPK (UniProt P42226),0.0404,-0.0978
STRN_O43815_316_EDQCLMPEAWNVDQGVITK (UniProt O43815),-0.23,-0.374
TNS3_Q68CZ2_512_DRETDILDDEMPHHDLHSVDSLGTLSSSEGPQSAHLGPFTCHK (UniProt Q68CZ2),-0.555,-1.66
TEP1_Q99973_692_TVLVYLTDANADRLCPK (UniProt Q99973),-0.328,-0.442
TMEM120A_Q9BXJ8_47_LQNNCTSSITR (UniProt Q9BXJ8),-0.176,-0.0504
TBCE_Q15813_141_NCAVSCAGEK (UniProt Q15813),-0.11,-1.39
TIMELESS_Q9UNS1_96_LMVNLTQPALLCFGNLPK (UniProt Q9UNS1),0.247,-1.08
TPI1_P60174_164_VAHALAEGLGVIACIGEK (UniProt P60174),0.0839,0.00853
TES_Q9UGI8_164_CHELSPR (UniProt Q9UGI8),-0.162,-0.0644
SORD_Q00796_301_YCNTWPVAISMLASK (UniProt Q00796),0.251,0.115
SRP9_P49458_48_VTDDLVCLVYK (UniProt P49458),0.216,-0.255
STXBP3_O00186_114_AAYIYFTDFCPDNLFNK (UniProt O00186),0.0291,0.184
TANK_Q92844_318_TKPSNLVNTCIR (UniProt Q92844),-0.257,-0.558
TOR4A_Q9NXH8_230_HHCPEAR (UniProt Q9NXH8),-0.165,0.0719
STXBP2_Q15833_110_AAHIFFTDTCPEPLFSELGR (UniProt Q15833),0.0186,0.272
SORD_Q00796_165_LPDNVTFEEGALIEPLSVGIHACR (UniProt Q00796),0.00881,0.188
SPC24_Q8NBT2_155_IEWDYECEPGMVK (UniProt Q8NBT2),-0.17,0.000933
